Experimental data reported in PubChem BioAssay (EPA / NIEHS).
Records with an inconclusive call do not appear. Calls of active or inactive are those of the source. Rule for the calls: active = hit-call score of the fitted dose curve at least 0.9, where 1 is the maximum; inconclusive = response in the unintended direction; inactive = score below 0.9.

Experiments:
[1] = TOX21_p53_BLA_p2_viability: Viability Assessment in the Tox21 HCT-116 p53 Agonism Beta-lactamase Assay, Phase 2 (AID 2283591);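 note: compound exposure lasted 16 h at 37 °C; actives lower the ATP signal meaning cytotoxicity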
Procedure, shortened: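 HCT116 p53-bla cells, 4000/well, dosed after 5 h plating (217-fold dilution of DMSO stocks) and incubated 16 h at 37C. Viability taken as cellular ATP by CellTiter-Glo luminescence after 30 min RT; signal loss marks cytotoxicity.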

[2] = molecular target: Cellular tumor antigen p53 (Homo sapiens) (UniProt P04637); experiment: TOX21_p53_BLA_p3_ratio: Tox21 HCT-116 p53 Agonism Beta-lactamase Assay, Ratio, Phase 3 (AID 2283596)
Procedure, shortened: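 HCT116 p53-bla cells (4000/well) given compound in DMSO (217-fold dilution) after 5 h, incubated 16 h at 37C. CCF4-AM substrate 2 h at room temperature; 460/530 nm emission ratio, gain fitted against DMSO.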

[3] = TOX21_p53_BLA_p4_viability: Viability Assessment in the Tox21 HCT-116 p53 Agonism Beta-lactamase Assay, Phase 4 (AID 2283597);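 note: hits lower the luminescence signal meaning cytotoxicity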
Procedure, shortened: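 Following a 16 h exposure at 37C, the treated HCT116 wells were first read for the FRET ratio. They were then lysed with CellTiter-Glo, and ATP luminescence was recorded after 30 min at room temperature.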

[4] = TOX21_p53_BLA_p5_viability: Viability Assessment in the Tox21 HCT-116 p53 Agonism Beta-lactamase Assay, Phase 5 (AID 2283600)
Procedure, shortened: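 After the 460/530 nm beta-lactamase measurement, the wells received an ATP-detection luciferase reagent; signal was read 30 min later at RT. Compound treatment lasted 16 h on cells pre-incubated 5 h post-seeding.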

[5] = molecular target: Cellular tumor antigen p53 (Homo sapiens) (UniProt P04637); experiment: TOX21_p53_BLA_p4_ratio: Tox21 HCT-116 p53 Agonism Beta-lactamase Assay, Ratio, Phase 4 (AID 2283601)
Procedure, shortened: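 HCT-116 p53 beta-lactamase reporter cells (4000/well) preincubated 5 h, then compound (217-fold dilution of DMSO stock) for 16 h at 37C. CCF4-AM substrate added 2 h at room temperature; 460/530 nm emission ratio fitted upward versus DMSO.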

PGR (gene 5241) = PGR (gene 5241) (UniProt P06401); experiment: TOX21_PR_BLA_Followup_Antagonist_ratio: Tox21 HEK293 Progesterone Receptor (PR) Antagonism Beta-lactamase Follow-Up Assay, Ratio (AID 2283934)
Procedure, shortened: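 PR-UAS-bla HEK293T cells in medium with 2% charcoal-stripped FBS were treated with compounds plus 1 nM (final) promegestone (R5020) for 16 hr at 37C. LiveBLAzer B/G FRET substrate was then added for 2 h at room temperature; signal is cleaved/uncleaved substrate ratio versus DMSO.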

[6] = TOX21_PR_BLA_Followup_Agonist_viability: Viability Assessment in the Tox21 HEK293 Progesterone Receptor (PR) Agonism Beta-lactamase Follow-Up Assay (AID 2283935);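 note: signal loss means lower viability so actives are cytotoxic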
Procedure, shortened: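 PR-UAS-bla HEK293T cells in 2% charcoal-stripped FBS medium, compound added after 6 hr plating, 16 hr at 37C/5% CO2. After bla FRET read, CellTiter-Glo added; luminescence read after 30 min at room temperature; signal loss marks cytotoxicity.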

[7] = TOX21_PR_LUC_Followup_Antagonist_viability: Viability Assessment in the Tox21 HEK293 Progesterone Receptor (PR) Antagonism Luciferase Follow-Up Assay (AID 2283940)
Procedure, shortened: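 HEK293-PR-A-luc cells, precultured 5 days in assay medium with 10% charcoal-stripped FBS, were seeded at 3,000 cells/well, treated with compounds in DMSO for 16 h at 37C, and viability was read as cellular ATP by CellTiter-Glo luminescence.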

[8] = TOX21_PR_LUC_Followup_Agonist_viability: Viability Assessment in the Tox21 HEK293 Progesterone Receptor (PR) Agonism Luciferase Follow-Up Assay (AID 2283941);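 note: loss of signal means cytotoxicity so actives lower viability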
Procedure, shortened: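 HEK293-PR-A-luc cells, pre-cultured 5 days in 10% charcoal-stripped FBS, were seeded at 3,000 cells/well, rested 5 h at 37C, then given compound in DMSO for 16 h at 37C. Cellular ATP was read by CellTiter-Glo luminescence; signal loss indicates cytotoxicity.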

[9] = molecular target: Thyroid hormone receptor alpha (Rattus norvegicus) + Thyroid hormone receptor beta (Rattus norvegicus) (UniProt P18113+P63059); experiment: TOX21_TR_LUC_GH3_Antagonist_Followup: Tox21 GH3 Thyroid Hormone Receptor Antagonism Luciferase Follow-Up Assay (AID 2283942)
Procedure, shortened: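 Antagonist mode: GH3 cells seeded 1,500/well, compounds at 15 concentrations (92 uM to 5nM final) plus T3 at 1.0 nM final, 24 h at 37C. Luciferase read with ONE-Glo after 30 min at room temperature.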

THRB (gene 7068) [10] = molecular target: THRB (gene 7068) (UniProt P10828); experiment: TOX21_TRB_BLA_Antagonist_Followup_ratio: Tox21 Thyroid Hormone Receptor beta Antagonism Beta-lactamase (BLA) Follow-Up Assay, Ratio (AID 2283958)
Procedure, shortened: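 GAL4-DBD/human TRβ-LBD fusion in GeneBLAzer UAS-bla HEK293T cells, 3,000 cells/well in phenol red-free DMEM with 2% charcoal-stripped FBS; compounds at 11 concentrations in triplicate, 18 h at 37C. CCF4-AM substrate 2 h, 460:530 nm ratio relative to DMSO.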

THRB (gene 7068) [11] = molecular target: THRB (gene 7068) (UniProt P10828); experiment: TOX21_TRB_COA_Antagonist_Followup_ratio: Tox21 Thyroid Hormone Receptor beta Antagonism through Coactivator Recruitment Follow-Up Assay, Ratio (AID 2283967)
Procedure, shortened: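 Cell-free TR-FRET: GST-TRb LBD (5.0 nM) with fluorescein-SRC-2 peptide (200 nM) and Tb anti-GST antibody (2 nM), 0.10% BSA. 520:495 nm emission ratio normalized to DMSO (0%) and T3 (100%).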

[12] = TOX21_TR_RXR_BLA_Antagonist_Followup_viability: Viability Assessment in the Tox21 Thyroid Hormone Receptor beta Retinoid X Receptor alpha (RXRa) Antagonism Beta-lactamase (BLA) Follow-Up Assay (AID 2283979)
Procedure, shortened: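 RXRa-bla HEK293T cells (2,500/well, phenol red-free DMEM, 2% charcoal-stripped FBS) were attached 5 h, then exposed to compounds at 11 concentrations in triplicate for 16 h at 37C. Viability measured by CellTiter-Glo ATP luminescence, bidirectional fitting versus DMSO.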

[13] = molecular target: Cellular tumor antigen p53 (Homo sapiens) (UniProt P04637); experiment: TOX21_p53_BLA_p5_ratio: Tox21 HCT-116 p53 Agonism Beta-lactamase Assay, Ratio, Phase 5 (AID 2283599)
Procedure, shortened: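 HCT-116 p53-bla cells (4000/well) plated 5 h, dosed with compound (217-fold DMSO dilution) for 16 h at 37 C; CCF4-AM substrate 2 h at room temperature. Activity is the 460/530 nm emission ratio (405 nm excitation), fitted in gain-of-signal direction versus DMSO.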

[14] = molecular target: Cellular tumor antigen p53 (Homo sapiens) (UniProt P04637); experiment: TOX21_p53_BLA_p2_ratio: Tox21 HCT-116 p53 Agonism Beta-lactamase Assay, Ratio, Phase 2 (AID 2283592)
Procedure, shortened: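 Gain-of-signal p53 agonism was scored from the beta-lactamase FRET ratio (460/530 nm, 405 nm excitation) in HCT116 cells treated 16 h at 37C, 5% CO2, with DMSO serving as negative control and baseline.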

[15] = TOX21_p53_BLA_p3_viability: Viability Assessment in the Tox21 HCT-116 p53 Agonism Beta-lactamase Assay, Phase 3 (AID 2283593);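 note: cells exposed to compound for 16 h before reading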
Procedure, shortened: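 HCT116 cells, 4000/well, dosed 5 h after plating by pin transfer (217-fold dilution from DMSO stock) and incubated 16 h at 37C, 5% CO2. Viability read as ATP luminescence with CellTiter-Glo after 30 min at room temperature.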

Measured: outcome

Chain of Cellular tumor antigen p53 (Homo sapiens) (P04637 whole entry, looked up): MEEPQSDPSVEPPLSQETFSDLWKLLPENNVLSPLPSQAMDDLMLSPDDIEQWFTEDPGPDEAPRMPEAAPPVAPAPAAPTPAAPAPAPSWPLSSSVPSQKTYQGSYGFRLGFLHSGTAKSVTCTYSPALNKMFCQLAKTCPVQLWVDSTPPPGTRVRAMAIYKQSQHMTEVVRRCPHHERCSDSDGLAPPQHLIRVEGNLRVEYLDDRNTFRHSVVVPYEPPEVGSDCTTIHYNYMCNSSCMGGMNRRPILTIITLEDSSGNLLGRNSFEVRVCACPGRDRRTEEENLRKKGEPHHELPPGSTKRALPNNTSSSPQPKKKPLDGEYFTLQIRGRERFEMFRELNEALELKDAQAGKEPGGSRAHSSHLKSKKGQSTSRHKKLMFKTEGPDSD
Chain of THRB (gene 7068) (P10828 whole entry, looked up, the tested form may be a part): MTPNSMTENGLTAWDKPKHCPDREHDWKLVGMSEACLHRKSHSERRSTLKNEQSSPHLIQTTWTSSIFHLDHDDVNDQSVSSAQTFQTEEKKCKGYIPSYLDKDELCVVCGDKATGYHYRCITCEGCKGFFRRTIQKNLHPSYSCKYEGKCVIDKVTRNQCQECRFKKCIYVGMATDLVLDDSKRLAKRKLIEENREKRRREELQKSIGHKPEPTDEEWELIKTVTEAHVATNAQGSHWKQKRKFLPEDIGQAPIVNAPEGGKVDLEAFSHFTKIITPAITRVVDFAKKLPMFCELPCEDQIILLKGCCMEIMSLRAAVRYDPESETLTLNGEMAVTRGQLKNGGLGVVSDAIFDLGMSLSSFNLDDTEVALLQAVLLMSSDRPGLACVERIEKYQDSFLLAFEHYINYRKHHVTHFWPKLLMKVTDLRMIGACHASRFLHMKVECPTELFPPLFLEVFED
Chain of PGR (gene 5241) (P06401 whole entry, looked up): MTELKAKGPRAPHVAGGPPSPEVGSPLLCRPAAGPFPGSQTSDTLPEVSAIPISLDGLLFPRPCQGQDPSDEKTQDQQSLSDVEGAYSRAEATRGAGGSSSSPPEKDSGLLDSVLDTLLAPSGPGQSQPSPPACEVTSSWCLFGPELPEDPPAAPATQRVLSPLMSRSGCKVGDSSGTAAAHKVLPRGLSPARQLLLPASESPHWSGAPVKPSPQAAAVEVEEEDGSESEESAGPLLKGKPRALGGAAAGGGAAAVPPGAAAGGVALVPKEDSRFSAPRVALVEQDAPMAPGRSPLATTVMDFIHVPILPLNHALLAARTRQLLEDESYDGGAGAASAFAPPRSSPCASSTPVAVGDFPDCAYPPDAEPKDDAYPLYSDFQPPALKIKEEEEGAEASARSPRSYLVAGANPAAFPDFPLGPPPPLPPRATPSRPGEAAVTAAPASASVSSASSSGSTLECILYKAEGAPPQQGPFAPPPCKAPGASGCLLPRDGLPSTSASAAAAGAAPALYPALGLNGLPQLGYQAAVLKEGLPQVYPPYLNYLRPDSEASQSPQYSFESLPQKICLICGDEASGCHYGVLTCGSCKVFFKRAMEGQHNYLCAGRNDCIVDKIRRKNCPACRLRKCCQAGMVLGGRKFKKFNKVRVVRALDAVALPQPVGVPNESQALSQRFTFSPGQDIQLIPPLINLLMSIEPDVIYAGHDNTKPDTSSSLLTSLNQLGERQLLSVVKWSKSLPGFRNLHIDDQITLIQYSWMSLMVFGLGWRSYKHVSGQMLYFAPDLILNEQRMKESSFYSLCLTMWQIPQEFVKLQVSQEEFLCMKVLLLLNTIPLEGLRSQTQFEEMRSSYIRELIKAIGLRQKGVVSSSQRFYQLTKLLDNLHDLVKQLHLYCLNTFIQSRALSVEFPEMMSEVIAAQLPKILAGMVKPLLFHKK

CC[C@H]1C[C@H]2[C@@H]3CCC4=CC(=O)CC[C@@H]4[C@H]3CC[C@]2(C)[C@H]1O
not listed: [13] | [14] | [15]
inactive: all other assays above

c1ccc(CN2CCNCC2)cc1
inactive: [1] | [2] | [13]

CCCCCCCCP(=O)(O)O
inactive: [1] | [2] | [5]

ClC(Cl)=C(Cl)Cl
inactive: [1] | [3] | [13] | [4] | [5]

c1ccc(C2(c3ccccc3)CC2C2=NCCN2)cc1 (configuration not stated)
inactive: [1] | [3] | [4]

CNC(=O)Oc1ccccc1C(C)C
inactive: [1] | [2] | [5]

CNC(C)(C)Cc1ccccc1
inactive: [1] | [13] | [4] | [5]

CN1CC[C@]23c4c5ccc(O)c4O[C@H]2[C@@H](O)CC[C@H]3[C@H]1C5
inactive: [1] | [2] | [3] | [13]

CN(C)C(=O)Oc1cc(OC(=O)N(C)C)cc(C(O)CNC(C)(C)C)c1 (configuration not stated)
inactive: [1] | [2]

CCCCCON=O
inactive: [1] | [2] | [13]

O=NN1CCCCC1
inactive: [1] | [2] | [13] | [4] | [5]

CCN(C(C)=O)c1cccc(-c2ccnc3c(C#N)cnn23)c1
inactive: [1] | [13] | [4] | [5]

Cc1nnc2n1-c1ccc(Cl)cc1C(c1ccccc1)=NC2
inactive: [1] | [3] | [13] | [5]

Oc1ccc2c3c1O[C@H]1[C@@H](O)CC[C@@]4(O)[C@@H](C2)N(CC2CCC2)CC[C@]314
inactive: [1] | [2] | [3] | [4]

CCN(CC)CCOC(=O)C(C)(c1ccccc1)c1ccccc1
inactive: [1] | [3] | [13]

CC(=O)[C@H]1CC[C@H]2[C@@H]3CC[C@H]4C[C@H](O)CC[C@]4(C)[C@H]3C(=O)C[C@]12C
inactive: [1] | [3]

Brc1ccccc1
inactive: [1] | [3] | [4]

CC(C)(C)C(=O)Cl
inactive: [1] | [2] | [13] | [4] | [5]

Nc1ccccc1Cl
inactive: [1] | [2] | [3]

Cc1coc2c1CCC(C)C2 (configuration not stated)
inactive: [1] | [3] | [13] | [4]

Nc1cc(Cl)ccc1Cl
inactive: [14] | [15] | [2] | [3] | [13] | [4] | [5]
